Data as given in the supplement of paper PMC6411743.
± gives the standard deviation of the averaged measurements. Of roughly 6,500 targets only a part is listed; those with the largest changes were picked by preference.

Compound: Nc1ncnc2c1ncn2[C@@H]1O[C@H](COP(=O)(O)OP(=O)(O)OP(=O)(O)O)[C@@H](O)[C@H]1O [adenosine triphosphate]
Assay: NP40-soluble protein abundance relative to vehicle (solubility fold change) (ratio); higher = more soluble protein in presence of ATP
Outline: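 Data come from three independent experiments in which Dounce-homogenised Jurkat crude lysate was treated at eight concentrations from 0.1 to 10 mM. Treatment ran 10 min at room temperature and then 3 min at 37 °C, after which 0.8% NP40 and benzonase were added for 60 min at 4 °C before ultracentrifugation. The supernatant underwent TMT labelling and LC-MS/MS, and vsn-normalised intensities were expressed as fold change against the detergent-processed vehicle in each replicate.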

Chain of UniProt Q13045 (Q13045 whole entry): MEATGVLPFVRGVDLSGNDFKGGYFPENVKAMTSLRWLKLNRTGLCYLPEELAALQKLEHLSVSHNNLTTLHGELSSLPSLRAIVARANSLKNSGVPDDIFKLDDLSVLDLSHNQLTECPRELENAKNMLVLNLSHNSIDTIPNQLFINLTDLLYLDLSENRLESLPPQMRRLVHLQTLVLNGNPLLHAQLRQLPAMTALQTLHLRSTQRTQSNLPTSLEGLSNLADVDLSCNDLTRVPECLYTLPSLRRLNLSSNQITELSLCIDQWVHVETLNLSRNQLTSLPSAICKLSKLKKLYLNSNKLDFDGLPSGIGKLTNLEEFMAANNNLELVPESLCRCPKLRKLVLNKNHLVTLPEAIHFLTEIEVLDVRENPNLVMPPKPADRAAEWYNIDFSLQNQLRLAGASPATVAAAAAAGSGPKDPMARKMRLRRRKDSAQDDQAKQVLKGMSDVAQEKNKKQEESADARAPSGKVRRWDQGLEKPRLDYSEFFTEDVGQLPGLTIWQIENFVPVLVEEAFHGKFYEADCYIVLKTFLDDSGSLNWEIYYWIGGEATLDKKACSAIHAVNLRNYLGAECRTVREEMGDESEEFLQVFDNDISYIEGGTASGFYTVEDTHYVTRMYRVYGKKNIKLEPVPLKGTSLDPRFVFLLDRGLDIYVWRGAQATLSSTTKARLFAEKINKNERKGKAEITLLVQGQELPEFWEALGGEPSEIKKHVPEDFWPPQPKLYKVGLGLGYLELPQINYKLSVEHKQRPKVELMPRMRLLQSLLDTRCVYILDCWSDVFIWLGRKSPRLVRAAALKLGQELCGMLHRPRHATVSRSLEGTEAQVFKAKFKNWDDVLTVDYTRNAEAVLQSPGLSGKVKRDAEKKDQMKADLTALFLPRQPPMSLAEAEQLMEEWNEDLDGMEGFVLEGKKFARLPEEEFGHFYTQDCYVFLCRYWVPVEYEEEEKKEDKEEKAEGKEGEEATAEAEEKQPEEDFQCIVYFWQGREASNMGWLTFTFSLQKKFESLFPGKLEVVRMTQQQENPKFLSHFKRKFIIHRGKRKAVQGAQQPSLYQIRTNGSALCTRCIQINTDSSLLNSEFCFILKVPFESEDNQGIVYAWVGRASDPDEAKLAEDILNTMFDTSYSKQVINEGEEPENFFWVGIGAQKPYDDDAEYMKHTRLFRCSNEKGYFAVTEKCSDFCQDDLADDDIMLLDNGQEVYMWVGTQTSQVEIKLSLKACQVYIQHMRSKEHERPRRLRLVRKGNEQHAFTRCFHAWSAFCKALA
Chain of UniProt Q8NG08 (Q8NG08 whole entry, one chain of several): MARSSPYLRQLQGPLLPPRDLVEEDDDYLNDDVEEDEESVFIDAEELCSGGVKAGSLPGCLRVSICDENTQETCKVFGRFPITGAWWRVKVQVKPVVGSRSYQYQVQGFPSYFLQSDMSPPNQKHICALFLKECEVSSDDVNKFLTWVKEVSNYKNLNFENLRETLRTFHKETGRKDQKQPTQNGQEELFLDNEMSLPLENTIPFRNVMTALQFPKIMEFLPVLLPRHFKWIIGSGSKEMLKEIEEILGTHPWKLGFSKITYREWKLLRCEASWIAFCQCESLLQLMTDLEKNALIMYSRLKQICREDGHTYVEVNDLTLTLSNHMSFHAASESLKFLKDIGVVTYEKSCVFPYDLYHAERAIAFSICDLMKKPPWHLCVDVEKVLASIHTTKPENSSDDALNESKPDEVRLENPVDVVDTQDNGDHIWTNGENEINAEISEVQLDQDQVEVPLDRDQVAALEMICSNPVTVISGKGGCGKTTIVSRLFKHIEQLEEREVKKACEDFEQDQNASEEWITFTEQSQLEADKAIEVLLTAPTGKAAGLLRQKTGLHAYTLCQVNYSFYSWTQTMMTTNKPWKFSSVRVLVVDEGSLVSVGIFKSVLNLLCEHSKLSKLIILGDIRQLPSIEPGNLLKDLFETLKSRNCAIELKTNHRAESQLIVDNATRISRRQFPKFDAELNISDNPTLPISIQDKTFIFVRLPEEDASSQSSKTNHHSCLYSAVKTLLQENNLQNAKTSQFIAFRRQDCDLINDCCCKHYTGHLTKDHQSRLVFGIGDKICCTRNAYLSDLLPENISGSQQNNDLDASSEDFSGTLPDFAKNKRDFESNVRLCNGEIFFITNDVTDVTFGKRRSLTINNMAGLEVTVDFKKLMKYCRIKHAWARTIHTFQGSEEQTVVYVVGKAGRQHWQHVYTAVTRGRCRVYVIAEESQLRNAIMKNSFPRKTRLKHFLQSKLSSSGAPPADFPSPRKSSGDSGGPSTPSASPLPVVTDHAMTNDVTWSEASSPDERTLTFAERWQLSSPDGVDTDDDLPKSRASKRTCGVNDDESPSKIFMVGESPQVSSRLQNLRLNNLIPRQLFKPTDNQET
Chain of UniProt Q4FZB7 (Q4FZB7 whole entry, looked up): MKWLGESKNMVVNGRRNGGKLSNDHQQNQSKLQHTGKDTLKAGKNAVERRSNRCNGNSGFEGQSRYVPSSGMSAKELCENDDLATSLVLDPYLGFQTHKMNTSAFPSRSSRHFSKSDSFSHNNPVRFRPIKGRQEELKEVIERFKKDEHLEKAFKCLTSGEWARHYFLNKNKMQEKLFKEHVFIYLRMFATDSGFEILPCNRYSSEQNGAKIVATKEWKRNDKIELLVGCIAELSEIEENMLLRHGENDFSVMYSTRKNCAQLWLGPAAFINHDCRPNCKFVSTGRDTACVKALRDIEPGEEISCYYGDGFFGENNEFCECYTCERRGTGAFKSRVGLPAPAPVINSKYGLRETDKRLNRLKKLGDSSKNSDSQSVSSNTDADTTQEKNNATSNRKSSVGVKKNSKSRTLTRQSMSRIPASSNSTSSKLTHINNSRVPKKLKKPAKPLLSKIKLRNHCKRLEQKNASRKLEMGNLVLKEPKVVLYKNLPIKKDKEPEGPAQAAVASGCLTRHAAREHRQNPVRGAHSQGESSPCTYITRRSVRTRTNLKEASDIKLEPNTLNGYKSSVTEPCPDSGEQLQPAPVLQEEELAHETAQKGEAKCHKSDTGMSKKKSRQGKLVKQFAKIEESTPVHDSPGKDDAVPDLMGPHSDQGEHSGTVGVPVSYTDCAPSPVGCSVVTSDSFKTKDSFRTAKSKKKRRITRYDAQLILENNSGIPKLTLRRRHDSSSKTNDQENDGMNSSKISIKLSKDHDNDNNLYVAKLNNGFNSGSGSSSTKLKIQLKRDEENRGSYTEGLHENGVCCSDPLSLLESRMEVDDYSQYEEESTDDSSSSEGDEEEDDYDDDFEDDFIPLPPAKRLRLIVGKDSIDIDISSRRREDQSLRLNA
Chain of UniProt Q08211 (Q08211 whole entry): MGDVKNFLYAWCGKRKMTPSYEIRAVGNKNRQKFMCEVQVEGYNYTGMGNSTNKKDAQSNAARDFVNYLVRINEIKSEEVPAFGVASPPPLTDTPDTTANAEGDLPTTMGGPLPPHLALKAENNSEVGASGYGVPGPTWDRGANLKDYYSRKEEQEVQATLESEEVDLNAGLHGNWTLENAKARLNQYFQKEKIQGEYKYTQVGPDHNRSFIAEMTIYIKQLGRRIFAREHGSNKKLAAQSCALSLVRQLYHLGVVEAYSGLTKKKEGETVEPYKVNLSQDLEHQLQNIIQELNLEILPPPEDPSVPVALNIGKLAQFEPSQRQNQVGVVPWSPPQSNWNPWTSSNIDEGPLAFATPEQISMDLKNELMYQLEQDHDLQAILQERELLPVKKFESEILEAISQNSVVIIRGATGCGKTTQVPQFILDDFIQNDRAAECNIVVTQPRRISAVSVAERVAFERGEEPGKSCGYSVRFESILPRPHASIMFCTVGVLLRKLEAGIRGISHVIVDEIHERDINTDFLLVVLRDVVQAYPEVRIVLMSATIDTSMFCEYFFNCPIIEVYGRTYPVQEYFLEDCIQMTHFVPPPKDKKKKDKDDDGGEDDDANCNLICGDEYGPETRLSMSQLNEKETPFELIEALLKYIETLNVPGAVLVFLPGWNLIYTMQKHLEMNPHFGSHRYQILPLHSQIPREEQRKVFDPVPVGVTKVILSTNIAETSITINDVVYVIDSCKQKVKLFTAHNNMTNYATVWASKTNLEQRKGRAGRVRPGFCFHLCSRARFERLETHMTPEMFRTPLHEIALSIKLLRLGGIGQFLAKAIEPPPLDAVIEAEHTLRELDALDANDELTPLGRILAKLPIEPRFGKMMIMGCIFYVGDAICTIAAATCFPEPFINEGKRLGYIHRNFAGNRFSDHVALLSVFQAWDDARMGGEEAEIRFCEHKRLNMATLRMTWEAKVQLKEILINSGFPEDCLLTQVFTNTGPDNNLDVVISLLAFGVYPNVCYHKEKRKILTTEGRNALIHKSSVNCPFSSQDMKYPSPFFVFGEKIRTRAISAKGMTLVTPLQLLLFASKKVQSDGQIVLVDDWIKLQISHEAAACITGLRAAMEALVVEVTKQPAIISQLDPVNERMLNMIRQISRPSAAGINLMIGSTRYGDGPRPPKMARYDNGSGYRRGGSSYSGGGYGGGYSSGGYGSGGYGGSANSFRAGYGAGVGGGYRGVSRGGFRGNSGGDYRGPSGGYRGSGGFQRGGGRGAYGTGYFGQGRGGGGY
Chain of UniProt Q7L4P6 (Q7L4P6 whole entry): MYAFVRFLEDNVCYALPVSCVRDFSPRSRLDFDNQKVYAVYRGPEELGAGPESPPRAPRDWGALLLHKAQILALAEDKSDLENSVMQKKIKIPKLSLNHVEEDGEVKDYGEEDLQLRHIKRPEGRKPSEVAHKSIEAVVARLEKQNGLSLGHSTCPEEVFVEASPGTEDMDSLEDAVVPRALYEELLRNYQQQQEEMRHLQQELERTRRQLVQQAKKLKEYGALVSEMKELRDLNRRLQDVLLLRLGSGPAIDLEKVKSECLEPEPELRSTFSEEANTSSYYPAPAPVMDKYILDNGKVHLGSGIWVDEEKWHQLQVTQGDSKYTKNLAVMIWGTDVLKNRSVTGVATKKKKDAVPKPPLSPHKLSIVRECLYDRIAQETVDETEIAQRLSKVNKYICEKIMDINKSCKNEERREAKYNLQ

Target	NP40-soluble protein abundance (concentration: 1mM)	NP40-soluble protein abundance (concentration: 2mM)	NP40-soluble protein abundance (concentration: 4mM)	NP40-soluble protein abundance (concentration: 6mM)	NP40-soluble protein abundance (concentration: 8mM)	NP40-soluble protein abundance (concentration: 10mM)
LYPLAL1 (UniProt Q5VWZ2)	0.942 ± 0.077	0.936 ± 0.066	0.892 ± 0.048	0.879 ± 0.12	0.883 ± 0.03	0.904 ± 0.057
UniProt Q14498|Q14498-2	1.59 ± 0.14	1.72 ± 0.12	1.84 ± 0.12	1.93 ± 0.13	1.98 ± 0.15	2.02 ± 0.2
C6ORF134 (UniProt Q5SQI0)	0.975 ± 0.073	0.98 ± 0.089	0.981 ± 0.064	0.999 ± 0.09	0.983 ± 0.029	0.998 ± 0.04
UniProt Q7L4P6|Q7L4P6-2	0.995 ± 0.085	1.12 ± 0.2	1.23 ± 0.3	1.2 ± 0.21	1.02 ± 0.096	1.12 ± 0.14
DHX9 (UniProt Q08211)	1.24 ± 0.071	1.29 ± 0.043	1.49 ± 0.03	1.55 ± 0.024	1.88 ± 0.091	1.95 ± 0.15
PPIG (UniProt Q13427)	1.61 ± 0.22	1.69 ± 0.27	1.78 ± 0.32	1.99 ± 0.49	1.85 ± 0.43	1.95 ± 0.46
UniProt Q13243	1.5 ± 0.12	1.63 ± 0.088	1.76 ± 0.12	1.95 ± 0.11	1.92 ± 0.13	1.98 ± 0.07
UniProt Q8WU79|A0A087WV97|Q8WU79-2|Q8WU79-3	0.891 ± 0.067	0.924 ± 0.024	0.869 ± 0.011	0.975 ± 0.047	0.839 ± 0.017	0.872 ± 0.032
THOC5 (UniProt Q13769)	1.53 ± 0.054	1.68 ± 0.11	2.01 ± 0.17	2.23 ± 0.28	2.52 ± 0.27	2.52 ± 0.29
UniProt Q86VR2	0.91 ± 0.084	0.941 ± 0.088	0.925 ± 0.11	0.869 ± 0.037	0.906 ± 0.064	0.943 ± 0.052
UniProt Q13137|Q13137-3|Q13137-4|Q13137-5|H0YBP4	0.962 ± 0.033	0.968 ± 0.032	0.9319 ± 0.0066	0.986 ± 0.03	0.941 ± 0.012	0.948 ± 0.026
UniProt Q0VDD8-4	0.837 ± 0.098	0.884 ± 0.028	0.9026 ± 0.0016	0.9241 ± 0.0037	0.956 ± 0.13	1.06 ± 0.059
UniProt Q4G0J3|Q4G0J3-3	1.17 ± 0.046	1.22 ± 0.047	1.36 ± 0.021	1.507 ± 0.0071	1.56 ± 0.049	1.71 ± 0.018
UniProt Q14289|Q14289-2|H0YB74	1.03 ± 0.04	1.04 ± 0.042	1.02 ± 0.04	0.981 ± 0.06	1.01 ± 0.04	1 ± 0.064
UniProt Q4FZB7	0.985 ± 0.15	1.1 ± 0.23	1.07 ± 0.11	1.01 ± 0.16	1.01 ± 0.029	0.983 ± 0.065
UniProt Q8N137|Q8N137-2|Q8N137-3|Q8N137-4|Q8N137-5	0.92 ± 0.024	1.032 ± 0.006	1.15 ± 0.056	0.983 ± 0.054	0.945 ± 0.026	0.947 ± 0.2
UniProt Q13045|Q13045-2	1.01 ± 0.039	0.985 ± 0.042	0.974 ± 0.03	0.949 ± 0.058	0.976 ± 0.026	0.968 ± 0.051
UniProt Q13438|Q13438-7	0.953 ± 0.036	0.953 ± 0.049	0.94 ± 0.056	0.99 ± 0.069	0.939 ± 0.031	0.952 ± 0.045

Target	NP40-soluble protein abundance (concentration: 1mM)	NP40-soluble protein abundance (concentration: 2mM)	NP40-soluble protein abundance (concentration: 4mM)	NP40-soluble protein abundance (concentration: 6mM)	NP40-soluble protein abundance (concentration: 8mM)	NP40-soluble protein abundance (concentration: 10mM)
SMC5 (UniProt Q8IY18)	1.02 ± 0.026	1.02 ± 0.013	1.02 ± 0.02	1.04 ± 0.02	1.04 ± 0.016	1.04 ± 0.017
UniProt Q8N766|Q8N766-3	0.974 ± 0.082	0.977 ± 0.065	0.982 ± 0.056	0.878 ± 0.1	0.934 ± 0.013	0.977 ± 0.052
UniProt Q13761|Q13761-2	1.07 ± 0.2	1.18 ± 0.35	1.18 ± 0.3	1.19 ± 0.31	1.13 ± 0.23	1.18 ± 0.13
CUL4A (UniProt Q13619)	0.99 ± 0.13	0.955 ± 0.08	0.918 ± 0.08	0.89 ± 0.098	0.963 ± 0.047	0.94 ± 0.047
UniProt Q8NB78	1.11 ± 0.064	1.09 ± 0.025	1.11 ± 0.08	0.998 ± 0.08	1.11 ± 0.035	1.09 ± 0.025
UniProt Q8NG08|F5H1I4	1.05 ± 0.18	1.06 ± 0.12	1.09 ± 0.16	0.955 ± 0.13	0.984 ± 0.066	1.01 ± 0.1
UniProt Q53GS7|Q53GS7-2	1.18 ± 0.079	1.19 ± 0.12	1.39 ± 0.24	1.54 ± 0.24	1.52 ± 0.2	1.71 ± 0.23
PIGO (UniProt Q8TEQ8)	0.991 ± 0.035	1 ± 0.062	0.996 ± 0.02	0.979 ± 0.073	0.983 ± 0.051	1.01 ± 0.039
UniProt Q8TED0|H0Y8P4|Q8TED0-3	1.18 ± 0.18	1.22 ± 0.11	1.32 ± 0.18	1.43 ± 0.28	1.5 ± 0.24	1.77 ± 0.41
UniProt Q15397	1.28 ± 0.054	1.39 ± 0.058	1.53 ± 0.073	1.6 ± 0.13	1.7 ± 0.042	1.96 ± 0.12
KIF18A (UniProt Q8NI77)	1.09 ± 0.11	0.996 ± 0.2	1.09 ± 0.035	1.06 ± 0.013	1.09 ± 0.18	1.18 ± 0.16
UniProt Q13409|Q13409-2|Q13409-3|Q13409-7|Q13409-5	0.957 ± 0.063	0.957 ± 0.037	0.953 ± 0.059	0.994 ± 0.18	0.975 ± 0.089	0.973 ± 0.074
TBC1D25 (UniProt Q3MII6)	0.982 ± 0.059	1.04 ± 0.11	1.05 ± 0.16	0.962 ± 0.095	1.01 ± 0.14	1 ± 0.15
ZC3H12A (UniProt Q5D1E8)	0.982 ± 0.088	1.05 ± 0.089	0.988 ± 0.11	1.02 ± 0.085	1.02 ± 0.084	0.943 ± 0.11
UniProt Q8IWZ8	1.03 ± 0.036	1.05 ± 0.037	1.08 ± 0.034	1.11 ± 0.068	1.11 ± 0.051	1.09 ± 0.037
Q5QPA5|Q9NVS2|Q9NVS2-2 (UniProt Q9NVS2)	1.07 ± 0.12	0.926 ± 0.14	0.879 ± 0.17	0.946 ± 0.39	0.887 ± 0.24	0.818 ± 0.2
UniProt Q15036|Q15036-2	0.88 ± 0.17	0.835 ± 0.14	0.853 ± 0.15	0.808 ± 0.18	0.808 ± 0.12	0.849 ± 0.16
UniProt Q3KQU3|Q3KQU3-4	1.08 ± 0.1	1.03 ± 0.11	1.09 ± 0.13	1.13 ± 0.26	1.1 ± 0.16	1.14 ± 0.13
